Screening results: PubChem BioAssay, National Center for Advancing Translational Sciences (NCATS)
Sampled rows, rich in hits. Any-hit rate of the full collection: about 12%.
BAZ2B block: inhibitors of human BAZ2B bromodomain; Q9UIF8; AID 504333; AlphaScreen BAZ2B-H3K14Ac peptide displacement; Potency, µM (doses to about 114 µM), for the others: at the top dose activity change, negative = inhibition, most hits filed as inhibitors; 4.4% of 360,000 active; further: on the % scale 0 is the no-effect control and ±100 the full control effect; nearly all actives have a fitted effect of over 60% in size
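AlphaScreen luminescence quantifies BAZ2B engagement of H3K14Ac peptide; the protein and biotinylated peptide are both at 50 nM final, buffer PBS pH 7.4 with 0.01% Tween-20, all steps at room temperature.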
G9a block: inhibitors of human histone lysine methyltransferase G9a | Q96KQ7 | G9a H3K9 monomethylation, AlphaScreen, 2 h | Potency, µM (doses to about 102 µM), for the others: at the top dose activity, negative = inhibition, most hits filed as inhibitors | 8.8% of 350,000 active | AID 504332; further: on the % scale 0 is the no-effect control and ±100 the full control effect; nearly all actives have a fitted effect of over 75% in size
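AlphaScreen read-out: biotin-H3K9 peptide (500 nM) methylation by 20 nM enzyme with 20 uM SAM, 2 h at room temperature after 15 min compound preincubation; anti-monomethyl H3K9 antibody plus donor/acceptor beads, 10 min dark.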
HP1b binding inh: inhibitors of HP1-beta chromodomain binding to methylated histone tails. P83916. AID 540317. AlphaScreen HP1-beta / biotin-H3K9me3 peptide binding. 0.56% of 390,000 active. Potency, µM (series often up to 114 µM), without a hit: top-dose activity change, negative = inhibition, usual class: inhibitors; further: nearly all actives have a fitted effect of over 70% in size
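HP1-beta protein (50 nM final) preincubated 30 min at room temperature with biotinylated H3(1-18)K9me3 peptide (50 nM) in PBS pH 7.4, 0.01% Tween-20, then compound added for 30 min. AlphaScreen streptavidin donor/nickel chelate acceptor beads (10 ug/mL final), 30 min dark, luminescence read.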
JMJD2A Tudor inh: inhibitors of human JMJD2A Tudor domain; O75164; AlphaScreen JMJD2A-Tudor / H3K4me3 peptide binding; Potency, µM (top dose mostly 114 µM), for the others: at the top dose activity change, negative = inhibition, most hits filed as inhibitors; 4.4% of 390,000 active; AID 504339; further: on the % scale 0 is the no-effect control and ±100 the full control effect; nearly all actives have a fitted effect of over 50% in size
Target sequence (O75164 whole entry, looked up, the tested form may be a part): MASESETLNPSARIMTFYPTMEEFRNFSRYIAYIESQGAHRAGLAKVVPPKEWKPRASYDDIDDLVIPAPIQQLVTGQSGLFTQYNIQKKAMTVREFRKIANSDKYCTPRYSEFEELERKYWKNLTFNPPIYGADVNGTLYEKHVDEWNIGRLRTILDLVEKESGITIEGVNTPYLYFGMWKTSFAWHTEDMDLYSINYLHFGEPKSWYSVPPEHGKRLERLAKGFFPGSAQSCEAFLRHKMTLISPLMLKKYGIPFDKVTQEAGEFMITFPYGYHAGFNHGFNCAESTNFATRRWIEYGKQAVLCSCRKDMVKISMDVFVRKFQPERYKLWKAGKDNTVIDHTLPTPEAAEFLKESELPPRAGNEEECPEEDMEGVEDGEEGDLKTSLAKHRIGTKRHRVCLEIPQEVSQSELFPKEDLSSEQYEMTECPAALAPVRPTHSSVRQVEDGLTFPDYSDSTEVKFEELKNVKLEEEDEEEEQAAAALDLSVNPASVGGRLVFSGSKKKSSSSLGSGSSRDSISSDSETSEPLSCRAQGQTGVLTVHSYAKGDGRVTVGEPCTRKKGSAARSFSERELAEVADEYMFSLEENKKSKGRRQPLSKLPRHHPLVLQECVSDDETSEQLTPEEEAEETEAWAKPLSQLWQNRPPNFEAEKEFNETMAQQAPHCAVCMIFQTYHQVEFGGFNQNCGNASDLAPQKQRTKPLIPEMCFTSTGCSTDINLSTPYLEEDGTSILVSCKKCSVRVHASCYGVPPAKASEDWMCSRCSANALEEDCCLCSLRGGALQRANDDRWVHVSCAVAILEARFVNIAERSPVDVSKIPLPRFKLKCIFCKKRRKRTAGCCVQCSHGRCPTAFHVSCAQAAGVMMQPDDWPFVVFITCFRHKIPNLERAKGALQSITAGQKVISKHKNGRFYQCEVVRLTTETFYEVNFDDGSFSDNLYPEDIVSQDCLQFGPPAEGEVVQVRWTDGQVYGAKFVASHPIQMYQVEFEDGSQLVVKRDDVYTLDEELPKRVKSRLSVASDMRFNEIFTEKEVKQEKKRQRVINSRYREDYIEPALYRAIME
Sfp PPTase inh: Sfp phosphopantetheinyl transferase inhibition. Q9F4F7. Biochemical Sfp PPTase activity, qHTS. Potency, µM, for inactives: largest response in the series, negative = inhibition, hits mostly inhibitors. 3.5% of 310,000 active. AID 1490;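 further: the enzyme is Sfp with the accession as filed and its product quenches rhodamine fluorescence; 0% = enzyme reaction without inhibitor and -100% = no enzyme wells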
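Fluorescence-quenching assay: 15 nM Sfp-PPTase preincubated 15 min at room temperature with compound, then 5 uM rhodamine-CoA and 12.5 uM BHQ-2-labelled YbbR peptide added. Fluorescence (ex 525/em 598 nm) read at start and after 30 min; difference gives rate.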
PLK1 PBD block: inhibitors of human PLK1 polo-box domain binding; P53350; Plk1 PBD binding of FITC phosphopeptide, fluorescence polarization; Potency, µM, for the others: max response, negative = inhibition, usual class: inhibitors; 2.8% of 360,000 active; further: series mostly up to about 57 µM; on the % scale 0 is the no-effect control and ±100 the full control effect; nearly all actives have a fitted effect of over 65% in size
The depositor's hits bear a star; ? = inconclusive; · = not tested or not shown; [ ] = another dose, or the depositor's remark. The call rests on the fitted dose curve; in most records, active means well fitted curve in the direction sought with a large enough effect; inconclusive means small, poorly fitted or top-dose-only effect, or another doubt; inactive means no such curve, though single readings can be large; an effect the other way counts as inactive or inconclusive. Potency means the concentration at half of the fitted maximal effect.

SMILES	BAZ2B block	G9a block	HP1b binding inh	JMJD2A Tudor inh	Sfp PPTase inh	PLK1 PBD block
CC1CCCN(CCCN2C(=O)C3C(C(=O)Nc4ccc(Cl)cc4)C4C=CC3(O4)C2C(=O)NC2CCCCC2)C1 (centres undefined)	-3%	45µM*	-24%	-16%	7%	-10%
Cc1ccccc1C1C(C#N)=C2N=C(N)c3c(sc4c3CCCCC4)N2C2=C1C(=O)CCC2 (centres undefined)	45µM*	?	16%	-23%[57.1 µM]	50µM*	-24%
Cc1ccc(-n2c3c(cc(-c4nc(-c5ccc(Cl)cc5)cs4)c2=O)C(=O)CC(C)(C)C3)cc1C	-1%	16µM*	47%	15%	·	·
Cc1ccc(/C=C(\C#N)c2nc(-c3cc4c(ccc5ccccc54)oc3=O)cs2)cc1	-1%	-28%[59 µM]	29%	-1%	·	·
Cc1c(C(=O)Nc2ccc(S(=O)(=O)N3CCOCC3)cc2)cccc1[N+](=O)[O-]	-25%	-3%[0.501 µM]	30%	-19%	13%	-10%
CC1(C)CN(C2CCCCC2)C(=O)[C@H]1CC(=O)Nc1ccc(Br)cc1	·	·	·	·	·	1%
N#CC1=C(N)SC(N)=C(C#N)C1CCC1CCCCC1	-10%	?	·	·	?	·
CCOc1cc(C2C(C#N)=C(N)OC(C)=C2C(C)=O)c(Br)c(Br)c1OC(C)C (centres undefined)	-8%	?	33%	-22%	-9%	-30%
O=C(Nc1ccc(F)cc1)Nc1csc2ccccc12	0%	?	29%	-10%	?	-1%
COC(=O)c1ccccc1NC(=S)NC(NC(=O)COc1ccccc1)C(Cl)(Cl)Cl (centres undefined)	13%	2.2µM*	-20%	-25%	4%	?
CS(=O)(=O)c1ccc(C(=O)OCC(=O)N2CCCC2)cc1[N+](=O)[O-]	·	·	37%	-19%	·	·
Cc1cc(C(=O)NCc2ccccc2Cl)n(-c2ccccc2)n1	1%	10%	-3%	?	13%	27µM*
O=C(/C=C/c1ccc(Br)o1)OCc1ccccc1	92%	14%[59 µM]	182%	139%	-11%	-1%
O=C1NC(=O)/C(=C/c2ccc(-c3ccc(F)cc3O)o2)S1	·	21µM*	·	·	·	·
O=C(NN=Cc1ccccc1C(=O)O)c1cccc(S(=O)(=O)Nc2cccc(C(F)(F)F)c2)c1	·	·	29%	-24%	·	-3%
COc1ccc(-c2cc(=O)oc3cc(OCC(=O)Nc4ccccn4)ccc23)cc1	-27%	18%	19%	18µM*	7%	3µM*
CN1CCN(c2ncc3nc(-c4ccccc4)c(=O)n(-c4ccccc4)c3n2)CC1	·	-1%[12.7 µM]	·	·	-3%	·
COc1ccc(N=c2nc(-c3ccccc3)n(-c3ccc(C)cc3)s2)cc1	·	·	-29%[57 µM]	-35%[57.1 µM]	·	·
COc1ccc(CNC(=O)CN2C(=O)CSc3ccc(S(=O)(=O)N4CCC(C)CC4)cc32)cc1	-1%	-11%[59 µM]	-6%	-27%	·	·
Cc1cc(C)n(-c2nnc(NC34CC5CC(CC(C5)C3)C4)nn2)n1	32µM*	22µM*	?	25µM*	3%	?
Cc1cccc(C)c1Nc1oc(-c2ccccc2)nc1-c1ccccc1F	·	·	·	·	-20%	·
CCc1nc2ccc(C(=O)NC3CCC(C)CC3)cc2nc1CC (centres undefined)	-3%[57.1 µM]	4%	24%	?	4%	30µM*
CC1(C)CC(=O)c2cc(-c3nc(-c4ccc(Cl)cc4)cs3)c(=O)[nH]c2C1	1%	14µM*	29%	3%	·	·
Cc1onc(-c2ccccc2)c1C(=O)NC(=S)NNC(=O)c1ccc(O)cc1O	22µM*	?	-15%	79µM*	23%	?
OC(C#CCN1CCOCC1)(c1ccccc1)C1CC1 (centres undefined)	?	45µM*	22%	-22%	-8%	-3%
SMILES	BAZ2B block	G9a block	HP1b binding inh	JMJD2A Tudor inh	Sfp PPTase inh	PLK1 PBD block
Cc1cc(N2C(=O)C(O)=C(C(=O)c3cc4ccccc4o3)C2c2ccc(Br)cc2)no1 (centres undefined)	?	1.6µM*	-3%	?	-4%	21µM*
O=C(O)/C(=C\c1ccc(Cl)cc1)c1ccc(S(=O)(=O)N2CCCC2)s1	?	?	7%	-24%	·	-3%
CCCCNC(=O)CCCn1c(=O)c2ccccc2n(Cc2ccc(Cl)cc2)c1=O	-1%	35%[59 µM]	64%	-3%	·	·
COc1ccc(Cl)cc1-c1cc(C(=O)NCc2cccc(C(F)(F)F)c2)[nH]n1	·	·	·	·	·	-1%
CC(=O)NCCNc1ncncc1-c1ccccc1CN(C)C	·	-1%[0.501 µM]	·	·	8%	·
O=C(COC(=O)[C@@H]1CCCN1S(=O)(=O)c1ccccc1F)c1ccccc1	-7%	0%	49%	2%	8%	7%
O=C(CSc1nnc(-c2ccccc2)n1Cc1ccco1)NCc1ccc2c(c1)OCO2	1%	45µM*	15%	-30%	?	-16%
COc1ccc(Nc2ccnc(Nc3ccc(OC)cc3)n2)cc1	45µM*	?	?	?	-86%	-3%
C[C@@H]1CN([C@@H](C)CO)C(=O)CCCn2nncc2CO[C@H]1CN(C)C(=O)OCc1ccccc1	·	·	·	·	·	-6%
COc1cc2ccc(=O)oc2c(OC)c1OC	·	-25%[2.33 µM]	·	·	1%	·
Cc1ccc(S(=O)(=O)n2c(N)nc3ccccc32)cc1	-27%	50µM*	12%	-19%	9%	1%
CC(=O)Oc1ccc(N2C(=O)C3C(C2=O)C2(C)C=CC3(C)O2)cc1 (centres undefined)	-11%	5.6µM*	·	·	7.9µM*	·
O=S(=O)(c1ccccc1)N1N=C(c2ccc(Cl)cc2)CC1c1ccco1 (centres undefined)	0%	45µM*	16%	-26%	·	-1%
COc1cc2nc(NC(=O)c3ccc(S(=O)(=O)N4CCc5ccccc54)cc3)sc2cc1OC	-15%	6%[59 µM]	5%[57 µM]	-31%	·	·
CCOC(=O)Cn1c(=O)oc2cc(S(=O)(=O)N3CCN(c4ccc(Cl)cc4)CC3)ccc21	-7%	-9%[59 µM]	18%	-25%	·	·
OC1(CC#CCN2CCCCC2)c2ccccc2-c2ccccc21	-13%	24%	26%	-12%	13%	-3%
O=S(=O)(NC1C2CC3CC(C2)CC1C3)c1ccccc1 (centres undefined)	-3%	16%[2.33 µM]	34%	0%	·	-1%
COC(=O)c1ccc(NS(=O)(=O)c2ccc3[nH]c4c(c3c2)CCCC4)cc1	71µM*	?	-21%	?	·	·
CCN1CCN(C(=O)Nc2cc(Cl)ccc2OC)CC1	-15%	50µM*	19%	-5%	20%	-2%
